PNC inhibitor: High Content Assay for Compounds that inhibit the Assembly of the Perinucleolar Compartment | activity change (PNC), negative = inhibition, % at 10 µM | 140,000 tested, 3.1% active | PC3M PTB-GFP, PNC prevalence imaging, 16 h; active compounds read low | AID 2417, 2010;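 active means readout at or below -70, meaning at least 70% loss of cells showing the perinucleolar compartment, a nuclear body marking cancer cells; inconclusive means readout between -30 and a set limit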
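PC3M cells stably expressing PTB-GFP, 750–1000 cells/well, treated 16 h at 37 °C with compound (23 nl of library stock), in duplicate. After paraformaldehyde fixation and Hoechst stain, imaged at 20x; PNC prevalence scored by image analysis.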
HPGD inh: qHTS Assay for Inhibitors of HPGD (15-Hydroxyprostaglandin Dehydrogenase); purified HPGD, NADH fluorescence kinetic, PGE2 substrate; Potency, µM, hits mostly inhibitors; 150,000 tested, 4.3% active; AID 894, 2007
Target sequence (P15428 whole entry, looked up): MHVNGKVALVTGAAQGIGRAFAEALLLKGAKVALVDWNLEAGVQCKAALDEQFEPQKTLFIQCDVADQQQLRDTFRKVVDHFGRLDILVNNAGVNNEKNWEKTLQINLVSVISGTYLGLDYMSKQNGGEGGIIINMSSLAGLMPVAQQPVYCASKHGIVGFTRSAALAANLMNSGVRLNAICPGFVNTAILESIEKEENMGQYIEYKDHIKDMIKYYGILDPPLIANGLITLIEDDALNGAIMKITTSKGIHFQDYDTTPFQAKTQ
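20 nM HPGD preincubated 15 min at room temperature with compound in 50 mM Tris-HCl pH 8, 0.01% Tween 20. Started with 1 mM NAD+ and 30 uM prostaglandin E2; NADH fluorescence (360/450 nm) read 5 times over 30-s intervals, last minus first.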
ALDH1A1 block: qHTS Assay for Inhibitors of Aldehyde Dehydrogenase 1 (ALDH1A1); Aldehyde dehydrogenase 1A1 (Homo sapiens), P00352; Purified ALDH1A1, NADH fluorescence, propionaldehyde substrate; Potency, µM (highest dose often 75.3 µM), hits mostly inhibitors; 220,000 tested, 7.3% active; AID 1030, 2008
Large screens that a line does not name were inactive. Compounds with a hit are over-represented: about 11% of the library has one in this group of screens. Unless noted, the call rests on the fitted dose curve; in most records, active means well fitted inhibition curve with a large enough effect (not every such curve was filed as active); inconclusive means small, poorly fitted or top-dose-only effect, or another doubt; inactive means no such curve, though single readings can be large or run the other way.

C/C(=N\NC(N)=S)C1(C)CCCCC1	PNC inhibitor inconclusive, ALDH1A1 block inconclusive
CCNC(=O)/C(C#N)=C/c1c(N(Cc2ccccc2)Cc2ccccc2)nc2ccccn2c1=O	ALDH1A1 block 16µM
c1ccc(-c2ccccc2-n2cnnn2)cc1	ALDH1A1 block inconclusive
OCCN1CCN(C(=S)c2ccc(Br)cc2)CC1	none
CC(C(=O)OCC(=O)Nc1cccc(S(=O)(=O)N(C)C)c1)N1C(=O)c2ccccc2C1=O (stereo not drawn)	none (no result: PNC inhibitor, HPGD inh)
CC(C)NC(=O)NC(=O)COC(=O)c1ccccc1Oc1ccccc1	none
CCOC(=O)C1(Cc2ccc(OC)cc2)CCN(C(=O)CCc2cccnc2)CC1	none (no result: PNC inhibitor, HPGD inh)
Cc1cc(Cl)ccc1N(CC(=O)NCCSCc1ccco1)S(C)(=O)=O	ALDH1A1 block 13µM (no result: PNC inhibitor, HPGD inh)
COCCNC(C(=O)Nc1ccc([N+](=O)[O-])cc1Br)c1ccccc1 (stereo not drawn)	ALDH1A1 block 12.6µM
COc1ccc(Cc2nnc(-c3ccccc3)o2)cc1	none (no result: PNC inhibitor, HPGD inh)
O=C1N=C(N2CCN(c3ccccc3)CC2)S/C1=C\c1ccco1	none (no result: PNC inhibitor, HPGD inh)
COCCN(CC(=O)NCc1ccccc1)C(=O)CCC(=O)Nc1ccccn1	none
COc1ccc(NC(=S)N2CCNC(=O)C2CC(=O)Nc2ccc(C)cc2)cc1 (stereo not drawn)	ALDH1A1 block inconclusive
C[C@H]1Cc2c(-c3ccccc3)nc3c(c2CO1)CN(C(=O)c1ccco1)CC3	none (no result: PNC inhibitor)
CN(C)c1ccc(NC(=O)/C=C/c2c(Cl)cccc2Cl)cc1	PNC inhibitor -93, ALDH1A1 block inconclusive
Cc1cccn2c(=O)c(/C=C(\C#N)C(=O)NC3CCS(=O)(=O)C3)c(N3CCC(C)CC3)nc12 (stereo not drawn)	ALDH1A1 block inconclusive
CSCCC(=O)Nc1cc(S(=O)(=O)N2CCOCC2)ccc1N1CCN(C)CC1	none (no result: PNC inhibitor, HPGD inh)
O=C(N[C@@H](Cc1ccc(O)cc1)C(=O)O)c1cccnc1	none (no result: PNC inhibitor, HPGD inh)
CCCCCSc1nc2c(c(=O)[nH]c(=O)n2C)n1C	none
Cc1onc(-c2c(F)cccc2Cl)c1C(=O)NC1CCSC1=O (stereo not drawn)	none
COc1ccc2c(c1)c(C(O)CN1CCC(Cc3ccccc3)CC1)c(C)n2C (stereo not drawn)	none
Fc1ccc(-n2nnc(-c3cnc4ccccc4c3)n2)cc1	none (no result: PNC inhibitor, HPGD inh)
O=C(CO/N=C/c1ccccc1OC(F)F)NC1CCCCC1	HPGD inh 25µM
COC(=O)C1=C2SC(C)C(=O)N2C(N)=C(C#N)C1c1cc(OC)c(OC)c(OC)c1 (stereo not drawn)	none
CCOC(=O)CN1C(=O)S/C(=C/c2ccc(O)c([N+](=O)[O-])c2)C1=O	ALDH1A1 block inconclusive
CC(C)c1nnc(NC(=O)c2cccc(NC(=O)C(F)(F)F)c2)s1	ALDH1A1 block 22.4µM (no result: PNC inhibitor, HPGD inh)
Cc1csc(N2CCCC2=O)n1	none (no result: PNC inhibitor, HPGD inh)
COc1cccc(OC)c1C(=O)NC(=S)NNC(=O)[C@H]1C[C@@H]1c1ccccc1	none (no result: PNC inhibitor, HPGD inh)
CC(CC(=O)NC1CCCC1)c1ccccc1 (stereo not drawn)	PNC inhibitor inconclusive, HPGD inh 2.51µM
C=C1SC(=Nc2ccccc2Cl)N(C(=O)c2sc3ccccc3c2Cl)C1(C)C	ALDH1A1 block 24µM (no result: PNC inhibitor, HPGD inh)
O=C(N/N=C/c1cccs1)c1ccc2c(c1)OCO2	none
COc1ccc(S(=O)(=O)N2CCOCC2)cc1NC(=O)COc1cccnc1[N+](=O)[O-]	none (no result: PNC inhibitor, HPGD inh)
CCc1cccc(NC(=O)CSC2=NS(=O)(=O)c3ccccc32)c1	HPGD inh 22µM, ALDH1A1 block inconclusive
CC(Oc1ccccc1)C(=O)Nc1cccc(F)c1 (stereo not drawn)	none
COc1ccc(-n2c(Cc3cccn3C)nnc2SCC(=O)Nc2cccc(OC)c2)cc1	ALDH1A1 block inconclusive
CC1CCCCN1S(=O)(=O)c1ccc(S(=O)(=O)N2CCN(c3ccc(F)cc3)CC2)cc1 (stereo not drawn)	PNC inhibitor -114
O=C(/C=C/c1cccs1)N1CCN(c2ccccc2)CC1	none (no result: PNC inhibitor, HPGD inh)
FC(F)(F)C1=CC(c2ccc(Br)cc2)=NCCN1	none
Cc1ccc(-c2ccc(CCC(=O)O)o2)cc1	ALDH1A1 block inconclusive
COc1ccc(NC(=O)Cn2cc(S(=O)(=O)Cc3ccccc3)c3ccccc32)c(OC)c1	ALDH1A1 block inconclusive
CCCN(CC1CC1)C(=O)COC(=O)c1[nH]c(C)c(C(=O)OCC)c1C	none
CCCCc1c(O)nc(SCC(=O)NCCc2ccc(OC)c(OC)c2)[nH]c1=O	none
CCCc1nn(-c2cc(Cl)ccc2OC)c2c1C(=O)CCC2	PNC inhibitor -97
O=C(CC(Nc1ccc(Cl)cc1)C(=O)O)c1ccccc1 (stereo not drawn)	PNC inhibitor inconclusive
O=C(Cn1nnc(-c2ccccc2)n1)N/N=C/c1cc([N+](=O)[O-])ccc1O	PNC inhibitor inconclusive, HPGD inh 14µM, ALDH1A1 block inconclusive
CCc1cc(SC#N)cc(CC)c1NC(=O)CCl	HPGD inh inconclusive, ALDH1A1 block 14µM
CC1(C)Cc2c(c(-c3ccco3)nc3n[nH]c(N)c23)CO1	HPGD inh inconclusive, ALDH1A1 block 25µM
COC(=O)N1CCC2(CCN(Cc3ccc(C#N)cc3)CC2)CC1	ALDH1A1 block inconclusive (no result: PNC inhibitor)
NC(Cc1ccccc1)C(O)(c1ccccc1)c1ccccc1 (stereo not drawn)	none (no result: PNC inhibitor, HPGD inh)
CCN(CC(=O)Nc1ccccc1Br)Cc1nc2ccccc2c(=O)[nH]1	none
COc1ccc(CCN=C(N)NS(=O)(=O)c2ccc3ccccc3c2)cc1	ALDH1A1 block inconclusive
N#CC(c1ccc(Cl)cc1)(c1ncc(C(F)(F)F)cc1Cl)N1CCOCC1 (stereo not drawn)	PNC inhibitor inconclusive
CC(C)n1c(=S)[nH]c2c1c(=O)[nH]c(=O)n2C	HPGD inh 8.9µM, ALDH1A1 block 2µM
COc1ccc(CCNC(=O)COc2ccc(S(=O)(=O)N3CCOCC3)cc2)cc1	PNC inhibitor inconclusive
CCOC(=O)C1=C(C)NC(C)=C(C(=O)OCC)C1C(=O)OCC(=O)N1CCc2ccccc2C1	ALDH1A1 block inconclusive
CCCCNC(=S)Nc1ccc2nc3n(c(=O)c2c1)CCCCC3	HPGD inh 14µM
O=c1c(-c2ccccc2)[n+]([O-])c2ccccc2n1O	none
C/C(=C\C(=O)C(F)(F)F)Nc1cc(C)cc(C)c1	PNC inhibitor -85
Cc1cc(/C=N/Nc2ccc([N+](=O)[O-])cn2)c(C)n1-c1ccccc1	ALDH1A1 block inconclusive
O=C(NC(=S)Nc1ccc(S(=O)(=O)N2CCCCC2)cc1)c1ccccc1	PNC inhibitor inconclusive, ALDH1A1 block 9.5µM
Cc1cccc(S(=O)(=O)C(C#N)c2nc3ccccc3nc2N2CC(C)OC(C)C2)c1 (stereo not drawn)	PNC inhibitor inconclusive, ALDH1A1 block inconclusive
O=c1c2c(ncn2C2CCCC2)n(Cc2ccccc2)c(=O)n1CCOc1ccc(Br)cc1	PNC inhibitor inconclusive
CCC(C)(C)NC(=O)Cc1ccc(C)cc1	HPGD inh 14.1µM
O=C(Nc1ccon1)c1cc2c(s1)CCCC2	HPGD inh 28µM
